# Measurements taken from PubChem BioAssay AID1159580 (chemical genetic matrix, 2015).
# Screen size: about 5,500 compounds; about 2,000 (36%) were called active. Roughly 18% stayed inconclusive and do not appear here. This is one part of the list. Unmarked numbers belong to inactive results. No stated cut-off is given here; in the data, active means normalized growth mostly below about 0.91 (no sharp cut-off); inconclusive means no clear call, values can overlap the other calls; inactive means mostly above about 0.92.
# Assay: chemical genetic growth profiling, strain panel (AID 1159580);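 further: tested at 20 µM; growth read once vehicle control cultures reached saturation at 30 °C; 1 = growth at the plate median or of vehicle wells; lower values mean less growth of the strain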
# Conditions: S. cerevisiae deletion strains, growth OD
smiles,measurement,setting,value
NNCc1ccccc1,normalized growth,"locus YAL021C, strain ccr4, hits give low values",0.993
same,normalized growth,"locus YAL026C, strain drs2, hits give low values",0.986
same,normalized growth,"locus YAL030W, strain snc1, hits give low values",0.979
same,normalized growth,"locus YBL061C, strain skt5, hits give low values",0.983
same,normalized growth,"locus YBR009C, strain hhf1, hits give low values",1
same,normalized growth,"locus YBR023C, strain chs3, hits give low values",0.982
same,normalized growth,"locus YBR171W, strain sec66, hits give low values",0.97
same,normalized growth,"locus YBR231C, strain swc5, hits give low values",1.01
same,normalized growth,"locus YBR279W, strain paf1, hits give low values",0.982
same,normalized growth,"locus YCL011C, strain gbp2, hits give low values",0.99
same,normalized growth,"locus YCL016C, strain dcc1, hits give low values",0.982
same,normalized growth,"locus YCL069W, strain vba3, hits give low values",0.993
same,normalized growth,"locus YCR088W, strain abp1, hits give low values",0.974
same,normalized growth,"locus YDL005C, strain med2, hits give low values",0.992
same,normalized growth,"locus YDL040C, strain nat1, hits give low values",0.971
same,normalized growth,"locus YDR001C, strain nth1, hits give low values",0.989
same,normalized growth,"locus YDR069C, strain doa4, hits give low values",0.976
same,normalized growth,"locus YDR137W, strain rgp1, hits give low values",0.96
same,normalized growth,"locus YDR159W, strain sac3, hits give low values",0.983
same,normalized growth,"locus YDR195W, strain ref2",1.02
same,normalized growth,"locus YDR297W, strain sur2, hits give low values",0.989
same,normalized growth,"locus YDR334W, strain swr1, hits give low values",0.99
same,normalized growth,"locus YDR335W, strain msn5, hits give low values",1
same,normalized growth,"locus YDR392W, strain spt3, hits give low values",1
same,normalized growth,"locus YEL003W, strain gim4, hits give low values",0.996
same,normalized growth,"locus YEL037C, strain rad23, hits give low values",0.991
same,normalized growth,"locus YEL061C, strain CIN8 (second series), hits give low values",0.978
same,normalized growth,"locus YER015W, strain faa2, hits give low values",0.999
same,normalized growth,"locus YER016W, strain bim1, hits give low values",0.998
same,normalized growth,"locus YER111C, strain swi4, hits give low values",0.988
same,normalized growth,"locus YER155C, strain BEM2 (second series), hits give low values",0.989
same,normalized growth,"locus YFR010W, strain ubp6, hits give low values",0.989
same,normalized growth,"locus YGL167C, strain pmr1, hits give low values",0.989
same,normalized growth,"locus YGL173C, strain kem1, hits give low values",0.961
same,normalized growth,"locus YGL227W, strain vid30, hits give low values",0.994
same,normalized growth,"locus YGL240W, strain doc1, hits give low values",0.98
same,normalized growth,"locus YGL253W, strain hxk2, hits give low values",0.993
same,normalized growth,"locus YHR013C, strain ard1, hits give low values",1.03
same,normalized growth,"locus YHR027C, strain rpn1, hits give low values",0.997
same,normalized growth,"locus YHR142W, strain chs7, hits give low values",0.985
same,normalized growth,"locus YJL092W, strain hpr5, hits give low values",0.993
same,normalized growth,"locus YJL095W, strain BCK1 (second series), hits give low values",0.986
same,normalized growth,"locus YJL115W, strain asf1, hits give low values",0.987
same,normalized growth,"locus YJL129C, strain trk1, hits give low values",0.978
same,normalized growth,"locus YJL154C, strain vps35, hits give low values",0.986
same,normalized growth,"locus YJL164C, strain tpk1, hits give low values",0.98
same,normalized growth,"locus YJL166W, strain qcr8, hits give low values",0.997
same,normalized growth,"locus YJL187C, strain SWE1, hits give low values",0.987
same,normalized growth,"locus YKL160W, strain elf1, hits give low values",0.988
same,normalized growth,"locus YKR026C, strain gcn3, hits give low values",0.974
same,normalized growth,"locus YKR091W, strain srl3, hits give low values",0.985
same,normalized growth,"locus YLL001W, strain dnm1, hits give low values",0.983
same,normalized growth,"locus YLL026W, hits give low values",1
same,normalized growth,"locus YLL041C, strain sdh2, hits give low values",0.992
same,normalized growth,"locus YLR027C, strain aat2, hits give low values",0.991
same,normalized growth,"locus YLR221C, strain rsa3, hits give low values",0.978
same,normalized growth,"locus YLR258W, strain gsy2, hits give low values",0.987
same,normalized growth,"locus YLR262C, strain YPT6 (second series), hits give low values",0.906
same,normalized growth,"locus YLR320W, strain mms22, hits give low values",0.993
same,normalized growth,"locus YLR342W, strain FKS1, hits give low values",0.981
same,normalized growth,"locus YLR357W, strain rsc2, hits give low values",0.967
same,normalized growth,"locus YLR370C, strain arc18, hits give low values",0.983
same,normalized growth,"locus YLR384C, strain iki3, hits give low values",0.992
same,normalized growth,"locus YML120C, strain ndi1, hits give low values",0.979
same,normalized growth,"locus YMR058W, strain fet3, hits give low values",0.996
same,normalized growth,"locus YMR125W, strain sto1, hits give low values",0.986
same,normalized growth,"locus YMR129W, hits give low values",0.99
same,normalized growth,"locus YMR205C, strain PFK2, hits give low values",0.976
same,normalized growth,"locus YMR231W, strain pep5, hits give low values",0.994
same,normalized growth,"locus YNL071W, strain lat1, hits give low values",1.01
same,normalized growth,"locus YNL209W, strain ssb2, hits give low values",0.989
same,normalized growth,"locus YNL248C, strain rpa49, hits give low values",0.993
same,normalized growth,"locus YNL322C, strain KRE1 (second series), hits give low values",0.992
same,normalized growth,"locus YNR049C, strain mso1, hits give low values",0.99
same,normalized growth,"locus YOR001W, strain rrp6, hits give low values",0.994
same,normalized growth,"locus YOR070C, strain gyp1, hits give low values",0.989
same,normalized growth,"locus YOR080W, strain dia2, hits give low values",0.983
same,normalized growth,"locus YOR083W, strain WHI5, hits give low values",0.987
same,normalized growth,"locus YOR106W, strain vam3, hits give low values",0.963
same,normalized growth,"locus YOR265W, strain rbl2, hits give low values",1
same,normalized growth,"locus YOR270C, strain vph1, hits give low values",0.979
same,normalized growth,"locus YOR290C, strain snf2, hits give low values",0.987
same,normalized growth,"locus YPL051W, strain arl3, hits give low values",0.969
same,normalized growth,"locus YPL078C, strain atp4, hits give low values",0.997
same,normalized growth,"locus YPL106C, strain sse1, hits give low values",0.963
same,normalized growth,"locus YPL240C, strain hsp82, hits give low values",1
O=C1c2ccccc2C(=O)c2sccc21,normalized growth,"locus YAR019C, strain CDC15, hits give low values",0.556 (active)
same,normalized growth,"locus YBL105C, strain PKC1, hits give low values",0.778 (active)
same,normalized growth,"locus YBR135W, strain CKS1, hits give low values",0.716 (active)
same,normalized growth,"locus YBR136W, strain MEC1, hits give low values",0.718 (active)
same,normalized growth,"locus YBR160W, strain CDC28, hits give low values",0.75 (active)
same,normalized growth,"locus YDL017W, strain CDC7, hits give low values",0.72 (active)
same,normalized growth,"locus YDL028C, strain MPS1, hits give low values",0.749 (active)
same,normalized growth,"locus YDL101C, strain DUN1, hits give low values",0.466 (active)
same,normalized growth,"locus YDL108W, strain KIN28, hits give low values",0.752 (active)
same,normalized growth,"locus YDL132W, strain cdc53, hits give low values",0.674 (active)
same,normalized growth,"locus YDL214C, strain PRR2, hits give low values",0.233 (active)
same,normalized growth,"locus YDR052C, strain DBF4, hits give low values",0.646 (active)
same,normalized growth,"locus YDR054C, strain cdc34, hits give low values",0.556 (active)
same,normalized growth,"locus YDR226W, strain ADK1, hits give low values",0.751 (active)
same,normalized growth,"locus YDR477W, strain SNF1, hits give low values",0.209 (active)
same,normalized growth,"locus YER123W, strain YCK3, hits give low values",0.183 (active)
same,normalized growth,"locus YER133W, strain GLC7, hits give low values",0.225 (active)
same,normalized growth,"locus YFL009W, strain cdc4, hits give low values",0.59 (active)
same,normalized growth,"locus YFL029C, strain CAK1, hits give low values",0.4 (active)
same,normalized growth,"locus YFR003C, strain YPI1, hits give low values",0.694 (active)
same,normalized growth,"locus YFR019W, strain FAB1, hits give low values",0.171 (active)
same,normalized growth,"locus YFR028C, strain CDC14, hits give low values",0.649 (active)
same,normalized growth,"locus YGR040W, strain KSS1, hits give low values",0.182 (active)
same,normalized growth,"locus YGR052W, strain FMP48, hits give low values",0.156 (active)
same,normalized growth,"locus YGR092W, strain DBF2, hits give low values",0.152 (active)
same,normalized growth,"locus YHR030C, strain SLT2, hits give low values",0.157 (active)
same,normalized growth,"locus YHR079C, strain IRE1, hits give low values",0.211 (active)
same,normalized growth,"locus YHR082C, strain KSP1, hits give low values",0.204 (active)
same,normalized growth,"locus YHR205W, strain SCH9, hits give low values",0.124 (active)
same,normalized growth,"locus YIL147C, strain SLN1, hits give low values",0.669 (active)
same,normalized growth,"locus YJL095W, strain BCK1, hits give low values",0.154 (active)
same,normalized growth,"locus YJL128C, strain PBS2, hits give low values",0.595 (active)
same,normalized growth,"locus YJL157C, strain FAR1, hits give low values",0.227 (active)
same,normalized growth,"locus YJR016C, strain ILV3, hits give low values",0.483 (active)
same,normalized growth,"locus YJR066W, strain TOR1 (second series), hits give low values",0.147 (active)
same,normalized growth,"locus YJR066W, strain TOR1, hits give low values",0.15 (active)
same,normalized growth,"locus YKL048C, strain ELM1, hits give low values",0.33 (active)
same,normalized growth,"locus YKL067W, strain YNK1, hits give low values",0.272 (active)
same,normalized growth,"locus YKL101W, strain HSL1, hits give low values",0.209 (active)
same,normalized growth,"locus YKL193C, strain SDS22, hits give low values",0.498 (active)
same,normalized growth,"locus YKL203C, strain TOR2, hits give low values",0.158 (active)
same,normalized growth,"locus YLR113W, strain HOG1, hits give low values",0.303 (active)
same,normalized growth,"locus YLR133W, strain CKI1, hits give low values",0.196 (active)
same,normalized growth,"locus YLR403W, strain SFP1, hits give low values",0.154 (active)
same,normalized growth,"locus YML070W, strain DAK1, hits give low values",0.214 (active)
same,normalized growth,"locus YMR001C, strain CDC5, hits give low values",0.614 (active)
same,normalized growth,"locus YMR205C, strain PFK2 (second series), hits give low values",0.236 (active)
same,normalized growth,"locus YMR277W, strain FCP1, hits give low values",0.46 (active)
same,normalized growth,"locus YNL006W, strain LST8, hits give low values",0.593 (active)
same,normalized growth,"locus YNL020C, strain ARK1, hits give low values",0.183 (active)
same,normalized growth,"locus YNL161W, strain CBK1, hits give low values",0.636 (active)
same,normalized growth,"locus YNL183C, strain NPR1, hits give low values",0.161 (active)
same,normalized growth,"locus YNL207W, strain RIO2, hits give low values",0.473 (active)
same,normalized growth,"locus YNL222W, strain SSU72, hits give low values",0.634 (active)
same,normalized growth,"locus YNL307C, strain MCK1 (second series), hits give low values",0.16 (active)
same,normalized growth,"locus YOL078W, strain AVO1, hits give low values",0.511 (active)
same,normalized growth,"locus YOL136C, strain PFK27, hits give low values",0.192 (active)
same,normalized growth,"locus YOR061W, strain CKA2, hits give low values",0.244 (active)
same,normalized growth,"locus YOR119C, strain RIO1, hits give low values",0.221 (active)
same,normalized growth,"locus YOR231W, strain MKK1, hits give low values",0.206 (active)
same,normalized growth,"locus YOR329C, strain SCD5, hits give low values",0.579 (active)
same,normalized growth,"locus YPL031C, strain PHO85, hits give low values",0.184 (active)
same,normalized growth,"locus YPL153C, strain RAD53, hits give low values",0.207 (active)
same,normalized growth,"locus YPL204W, strain HRR25, hits give low values",0.198 (active)
same,normalized growth,"locus YPL209C, strain IPL1, hits give low values",0.684 (active)
same,normalized growth,"locus YPL256C, strain CLN2, hits give low values",0.223 (active)
same,normalized growth,"locus YPR025C, strain CCL1, hits give low values",0.705 (active)
same,normalized growth,"locus YPR106W, strain ISR1, hits give low values",0.601 (active)
same,normalized growth,"locus YPR111W, strain DBF20, hits give low values",0.691 (active)
same,normalized growth,"strain NNK1, hits give low values",0.305 (active)
same,normalized growth,"strain TSCII, hits give low values",0.527 (active)
